# The list is not random: actives were taken first. Their share in the collection is about 3.5%.
# HSP90 refold inh: HSP90 refolding inhibition in rabbit reticulocyte lysate; luciferase refolding luminescence, 3 h; inhibition, % at 5.6 µM; hit rate 0.91% among 290,000; AID 1789;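 active = inhibition above the screen-wide mean plus 3 SD, computed separately per campaign, cut at about 16% in these data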;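 also: 0% = DMSO wells and 100% = 60 µM geldanamycin wells; inhibitors lower the luminescence because luciferase stays unfolded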
# PPC-1+TRAIL kill: kills PPC-1 cancer cells in the presence of TRAIL. PPC-1 cells + TRAIL, ATPLite viability luminescence. cell killing (% activity), % at 4 µM or 5 µM. hit rate 0.41% among 220,000. AID 1443;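 active = cell killing above 50% in the first pass at 4 µM, then a duplicate retest at 5 µM averaging 50% or more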;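 also: plate controls were cells with TRAIL plus DMSO for no effect and medium-only wells lacking cells for full effect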
# Platelet DG rel: platelet dense granule release activity; hit rate 0.22% among 300,000; inhibition, %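 (compounds screened at 7.5 µM in platelet-rich plasma)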; human platelet-rich plasma, SFLLRN dense granule ATP release, luminescence;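 active = mean replicate score, as percent of positive control, at or above 50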
# TWEAK Fn14 block: blocks TWEAK-Fn14 interaction in a reporter cell assay; TWEAK-stimulated Fn14 reporter cells, luciferase luminescence, 8 h; inhibition, % at 10 µM; hit rate 2% among 360,000; AID 1159606; in the data active = inhibition above about 50%
# TROY signal inh: blocks TROY-dependent signaling in reporter cells; Q293 LMP1-TROYcd NF-kB luciferase reporter, 4 h; inhibition, % at 10 µM; hit rate 0.98% among 360,000;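 active = compounds whose plate-normalised and pattern-corrected inhibition of the luciferase reporter signal at the single screening dose is 50% or more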
# TRAIL sens C8: sensitizes caspase-8 expressing cells to TRAIL; NB7+C8 cells + TRAIL, ATPlite viability luminescence; hit rate 1% among 360,000; inhibition (viability loss, TRAIL sensitization), % at 10 µM;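 active = compounds causing at least 50% loss of cell viability in the single-dose screen, relative to plate controls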
# Starred values were filed as active, the others as inactive; . = no result shown.
SMILES,HSP90 refold inh,PPC-1+TRAIL kill,Platelet DG rel,TWEAK Fn14 block,TROY signal inh,TRAIL sens C8
O=C1NC[C@@H](CCCCN2C[C@H](Cc3ccc(O)cc3)N(CCc3ccccc3)C(=O)C2=O)N(Cc2ccccc2)C1=O,.,.,.,8,15,-8
COc1ccc(NC2CCCN(C(=O)CCC3=NNC(=O)CC3)C2)cc1 (centres undefined),1,.,2,-9,1,-6
Fc1ccc(OCCOCCN2CCNCC2)cc1,1,.,4,-4,10,-25
Cc1ccc(F)cc1C(=O)N1CCCC(c2cc(C(=O)Nc3ccccc3Cl)no2)C1 (centres undefined),.,.,.,-3,29,10
COc1cc(CSc2nnnn2-c2ccc(C)cc2)cc(OC)c1OC,0,-4,1,48,54*,21
O=C(c1ccccc1)N1CCN(c2ccc([N+](=O)[O-])c(NCc3cccnc3)c2)CC1,1,1,-3,12,14,2
O=C(Nc1c(Br)cc2c(c1Br)Cc1ccccc1-2)C(Cl)Cl,.,.,.,4,-16,5
CCc1ccc2oc(C(=O)Nc3cccnc3)c(C)c2c1,3,.,4,-7,-20,42
Cc1nc(NCC2CCCO2)c2nnn(Cc3c(F)cccc3Cl)c2n1 (centres undefined),-1,17,-15,5,9,-5
CC(=O)c1c(O)cc(O)cc1CC(=O)O,-4,-1,4,9,-6,4
Cc1ccccc1-n1c(SCc2csc(Nc3ccccc3)n2)nnc1-c1cccnc1,4,0,-11,24,18,-8
CCN(C)C1CN(Cc2cn(Cc3cccc(Cl)c3)nn2)S(=O)(=O)C1 (centres undefined),.,.,.,8,-10,2
CNC(=O)/C(C#N)=C/c1cccc(Oc2ccccc2)c1,4,12,10,53*,-80,23
Cc1nnc(NC(=O)CSc2ncnc3scc(-c4ccccc4)c23)s1,3,14,3,-1,22,-10
CCOC(=O)c1cnc2c(-c3ccccc3)cnn2c1C,-2,23,-1,-8,-44,58*
CCN(c1ccccc1)S(=O)(=O)c1cccc(C(=O)NCc2ccccn2)c1,.,.,-1,2,12,-6
Cn1c(N)c(C(=O)COC(=O)/C=C/c2ccc(Cl)c(Cl)c2)c(=O)n(C)c1=O,.,.,.,14,25,8
CC(C)(C)c1ccc(/C=C/C(=O)c2ccc(NC3=NCCCS3)cc2)cc1,5,-12,6,61*,10,13
Cc1ccccc1Nc1cc2ccccc2c(=O)[nH]1,7,21,2,31,-49,88*
O=c1c(Cc2ccc(Cl)cc2Cl)c(O)ccn1Cc1ccc(Cl)cc1,2,7,9,-3,51*,-10
CCN1CCN(c2nc(Nc3ccc(NC(C)=O)cc3)nc(Nc3ccc(NC(C)=O)cc3)n2)CC1,0,28,-7,14,63*,0
Cn1c(-c2ccccc2)n[nH]c1=S,7,-2,13,85*,-10,-2
COc1cccc(C(=O)Nc2nnc(-c3cccs3)s2)c1,-2,44,15,70*,16,10
COC(=O)c1c(NC(=S)Nc2ccc(CC(=O)O)cc2)sc(C)c1C,-1,9,-4,88*,-12,8
CCOC(=O)C(C(=O)OCC)c1cc(Br)c2noc3c2c1C(=O)c1ccccc1-3,1,37,-30,20,11,93*
SMILES,HSP90 refold inh,PPC-1+TRAIL kill,Platelet DG rel,TWEAK Fn14 block,TROY signal inh,TRAIL sens C8
O=C(N/N=C/c1ccc(OC(F)F)cc1)c1cccc(S(=O)(=O)N2CCOCC2)c1,0,16,1,71*,10,-8
COc1ccc(CCNC(=O)CSc2nc(N)c3c(C)c(C)oc3n2)cc1OC,0,4,74*,-6,-6,-3
Cc1cccc(N2CCN(C(=O)c3ccc(S(=O)(=O)N(C)c4ccccc4)cc3)CC2)c1C,.,.,.,61*,30,13
COc1ccc(CCC(=O)NNC(=S)NCc2ccc(F)cc2)cc1,-4,8,-5,18,-5,0
Nc1ccccc1SCC(=O)Nc1ccc2c(c1)OCO2,-1,.,-7,-36,4,3
CCOc1ccc(CC(=O)N/N=C(\C)c2cccnc2)cc1OCC,2,.,6,17,1,16
O=C1/C(=C/c2cccnc2)CCC/C1=C\c1cccnc1,-3,82*,.,.,.,.
O=C1COc2ccc(S(=O)(=O)N3CCCCCC3)cc2N1,-3,.,0,2,-10,-3
COc1ccc(S(=O)(=O)Nc2ccc(Oc3ccsc3C(=O)O)cc2)cc1,2,.,2,-7,-7,7
S=C(Nc1ccc(N2CCOCC2)cc1)Nc1ccc2snnc2c1,0,15,-9,73*,76*,1
Cc1ccc(S(=O)(=O)/N=C2\C=C(Nc3ccc(O)cc3)C(=O)c3ccccc32)cc1,.,.,.,101*,43,93*
Cc1ccccc1S(=O)(=O)NC(=O)C1(C)CCN1C(=O)C/C=C/c1ccccc1 (centres undefined),.,.,.,0,-4,-4
Fc1cccc(Cl)c1CNc1ccc(N2CCCC2)cc1,4,11,-3,57*,17,13
CCCCN(CCCC)S(=O)(=O)c1ccc(NC(=O)c2ccc([N+](=O)[O-])cc2Cl)cc1,3,12,12,63*,31,20
O=C(N/N=C\c1ccc(CNS(=O)(=O)c2ccc(Cl)cc2)o1)C(=O)Nc1ccc(Oc2ccccc2)cc1,2,1,.,-58,-5,54*
CCCCCCCC(=O)Nc1ccc(C(=O)N/N=C/c2cccc([N+](=O)[O-])c2)cc1,-1,20,-1,-59,-25,57*
O=S(=O)(c1ccc(Br)cc1)N1CCN(c2cc(-c3ccccc3)nc3ncnn23)CC1,-1,25,-3,25,-10,16
CC(CCc1ccccc1)NC(=O)COC(=O)c1ccc([N+](=O)[O-])cc1 (centres undefined),-6,.,2,21,-19,-2
COc1ccc(NS(=O)(=O)c2ccc3c(c2)OCCO3)cc1OC,-5,.,-10,23,1,0
CCOC(=O)/C(=C/c1ccc(OC(F)F)cc1)C1=Nn2c(nnc2-c2ccc(Cl)cc2)SC1,.,.,.,107*,91*,90*
Cc1ccc(N=c2oc3cc(O)ccc3cc2C(N)=O)cc1,7,40,-4,61*,34,35
Cc1ccc[n+](CC(=O)Nc2nc3ccccc3s2)c1,0,13,3,64*,81*,-8
O=C(CSc1ncccn1)NC1CCCC1,.,.,.,-10,4,5
COc1ccc(CC(=O)Nc2cccc(-c3nnc(-c4ccc(C)cc4)o3)c2)cc1OC,-1,16,-9,102*,64*,90*

# Screening data: PubChem, several laboratories
